High-throughput results as filed in PubChem.
Rows were chosen to be rich in hits. Some 1.2% of all compounds tested hit in one or more screens of this group.
RGS4-Gao reg = human RGS4-Galphao interaction regulation. hit rate 0.33% among 220,000. P09471. binding response (% of control), % at 10 µM. Multiplexed bead flow cytometry, RGS4-Galphao binding; actives lie on both sides; in the data active means binding response below about 49% or above about 150%; inactive means in between;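 further: fluorescent Galphao activated with aluminum fluoride binding bead-coupled RGS4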
GSH fluor = compound fluoresces at 488/530 nm on GSH beads. hit rate 0.25% among 190,000. fluorescence (KMESF) at 10 µM. GSH beads flow cytometry, compound fluorescence 488/530 nm; active compounds read high; in the data active means fluorescence above about 89;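 further: glutathione beads carrying GST-tagged Bcl family fusion proteins plus one bare bead set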
Avidin bead fluor = compound fluoresces at 488/530 nm on avidin beads; compound fluorescence 488/530 nm, flow cytometry; active compounds read high; hit rate 0.38% among 220,000; fluorescence (KMESF) at 10 µM; in the data active means fluorescence above about 47
RGS16-Gao = modulates binding between human RGS16 and Galphao; binding response (% of control), % at 10 µM; hit rate 0.38% among 220,000; O15492+P09471; bead-based flow cytometry RGS16-Galphao binding, fluorescence; actives lie on both sides;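 further: Galphao activated by GDP with aluminum fluoride before binding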
Target sequence (O15492 whole entry, looked up): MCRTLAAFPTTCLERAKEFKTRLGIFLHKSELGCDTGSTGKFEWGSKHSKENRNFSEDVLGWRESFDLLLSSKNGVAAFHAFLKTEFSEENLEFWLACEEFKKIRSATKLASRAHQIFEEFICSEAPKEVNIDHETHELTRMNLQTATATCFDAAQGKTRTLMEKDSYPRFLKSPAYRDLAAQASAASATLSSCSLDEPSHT
Target sequence (P09471 whole entry, looked up): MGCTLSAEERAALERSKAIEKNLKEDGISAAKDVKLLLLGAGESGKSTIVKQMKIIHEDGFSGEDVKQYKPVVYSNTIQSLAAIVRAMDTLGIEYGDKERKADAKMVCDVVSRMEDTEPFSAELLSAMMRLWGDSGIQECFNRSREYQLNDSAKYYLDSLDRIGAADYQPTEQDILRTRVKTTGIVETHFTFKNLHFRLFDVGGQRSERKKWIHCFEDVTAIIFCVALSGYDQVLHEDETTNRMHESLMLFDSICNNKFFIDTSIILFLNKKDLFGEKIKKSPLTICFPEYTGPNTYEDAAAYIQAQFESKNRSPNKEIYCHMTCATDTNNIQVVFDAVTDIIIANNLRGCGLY
RGS7-Gao = modulates binding of RGS7 to human Galphao; Multiplexed bead flow cytometry; actives lie on both sides; P09471; binding response (% of control), % at 10 µM; AID 1439; hit rate 0.35% among 220,000; in the data active means binding response below about 49% or above about 150%; inconclusive means no clear call, values can overlap the other calls; inactive means in between;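 further: fluorescent Galphao held in activated GDP-AlF4 state binding bead-coupled RGS7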
RGS8-Gao reg = regulators of human RGS8-Galphao interaction; P09471; multiplexed bead flow cytometry, RGS8-Galphao binding; actives lie on both sides; response (percent of control binding), % at 10 µM; hit rate 0.34% among 220,000; AID 1423; in the data active means response below about 60% or above about 140%; inactive means in between;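 further: Galphao activated as the GDP aluminium fluoride complex binding bead-coupled RGS8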
RGS4-Gao HTS = RGS4-Galphao interaction regulator (human); shares compounds with RGS16-Gao; multiplexed bead flow cytometry, RGS–Galpha-o binding; RGS4–Galpha-o binding response, % at 10 µM; hit rate 99% among 1,600; AID 1504;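 further: fluorescently labeled Galpha-o bound to GDP with aluminium fluoride binding biotinylated RGS beads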
Biotin-avidin = interferes with biotinylated probe binding to avidin beads; shares compounds with RGS16-Gao; streptavidin beads, fluorescein-biotin binding, flow cytometry; inhibition, % at 10 µM; 1,700 tested, under 10 active; AID 1783;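 active means inhibition above 50%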;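 further: median green fluorescence of gated singlet beads compared with DMSO control wells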
RGS8-Gao single = confirmation of regulators of human RGS8-Galphao interaction; bead-based flow cytometry RGS8-Galphao binding, fluorescence; actives lie on both sides; shares compounds with RGS16-Gao; AID 1836; binding response (% of control), % at 10 µM; hit rate 3% among 1,700; in the data active means binding response below about 72% or above about 130%; inactive means in between;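 further: Galphao activated as GDP AlF4 complex before binding bead RGS8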
RGS7-Gao single = confirmation of regulators of human RGS7-Galphao interaction. AID 1837. shares compounds with RGS16-Gao. response (percent of control binding), % at 10 µM. bead-based flow cytometry RGS7-Galphao binding; actives lie on both sides. hit rate 7.8% among 1,700; in the data active means response below about 75% or above about 130%; inactive means in between;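 further: fluorescent Galphao activated with GDP and aluminum fluoride binding bead-coupled RGS7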
RGS16-Gao single = RGS16-Galphao interaction regulation, single point confirmation | AID 1838 | response (% of control binding), % at 10 µM | hit rate 4% among 1,700 | shares compounds with RGS16-Gao | bead-based flow cytometry, RGS16-Galphao binding; actives lie on both sides; in the data active means response below about 74% or above about 130%; inactive means in between;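 further: Galphao activated as the GDP aluminium fluoride complex binding bead-coupled RGS16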
RGS4-Gao confirm = RGS4-Galphao interaction regulation, single point confirmation | AID 1840 | binding response (% of control), % at 10 µM | RGS4-Galphao binding, multiplexed bead flow cytometry; actives lie on both sides | hit rate 4% among 1,700 | shares compounds with RGS16-Gao; in the data active means binding response below about 74% or above about 130%; inactive means in between
RGS19-Gao single = confirmation of regulators of human RGS19-Galphao interaction; shares compounds with RGS16-Gao; bead-based flow cytometry RGS19-Galphao binding; actives lie on both sides; response (percent of control binding), % at 10 µM; hit rate 5% among 1,700; in the data active means response below about 50% or above about 160%; inactive means in between
Each line names hits and unclear results; the compound was inactive in the other large screens (follow-up assays come after a bar, where shown); [ ] = remark or other dose. Unless noted, how the calls were made is not given here.

Cc1ccc(NC(=O)C(=O)NCc2ccc(/C=N/NC(=O)c3c(C)nc4ccccn34)o2)cc1	none
C=CCN(CC=C)CCOc1cccc(Oc2ccccc2)c1	RGS7-Gao inconclusive
CCOc1ccc(C(=O)Nc2nnn(CC)n2)cc1	none
COc1ccc(/C=C(/CC(=O)Nc2ccccc2)c2nc3ccccc3s2)cc1	RGS16-Gao 17.6 | RGS4-Gao HTS 75.6 | Biotin-avidin inactive | RGS8-Gao single inactive | RGS7-Gao single inactive | RGS16-Gao single inactive | RGS4-Gao confirm inactive | RGS19-Gao single inactive
Nc1nc(N2CCOCC2)nc(N(c2ccccc2)c2ccccc2)n1	none
COc1ccc(C(NC(C)=O)c2ccc3cccnc3c2O)c(OC)c1 (stereo not given)	RGS8-Gao reg 47.0 | RGS4-Gao HTS 55.1 | Biotin-avidin inactive | RGS8-Gao single inactive | RGS7-Gao single inactive | RGS16-Gao single inactive | RGS4-Gao confirm inactive | RGS19-Gao single inactive
CCC(C)(C)n1nnnc1CN1CCSCC1	RGS4-Gao reg 158.4[activator] | Biotin-avidin inactive | RGS8-Gao single inactive | RGS7-Gao single inactive | RGS16-Gao single inactive | RGS4-Gao confirm inactive | RGS19-Gao single inactive
Cc1ccc(-c2csc3nnc(SCC(=O)Nc4nsc(-c5ccccc5)n4)n23)cc1	none (no result: RGS4-Gao reg, Avidin bead fluor, RGS16-Gao, RGS7-Gao, RGS8-Gao reg) | Biotin-avidin inactive | RGS8-Gao single inactive | RGS7-Gao single inactive | RGS16-Gao single inactive | RGS4-Gao confirm inactive | RGS19-Gao single inactive
Cc1nn(-c2ccc(F)cc2)c2sc(C(=O)OC3CCOC3=O)cc12 (stereo not given)	none (no result: RGS4-Gao reg, Avidin bead fluor, RGS16-Gao, RGS7-Gao, RGS8-Gao reg) | Biotin-avidin inactive | RGS8-Gao single inactive | RGS7-Gao single inactive | RGS16-Gao single inactive | RGS4-Gao confirm inactive | RGS19-Gao single inactive
O=C(NCc1ccc2c(c1)OCO2)c1ccc(CSCc2ccccc2Cl)o1	RGS7-Gao 48 | RGS4-Gao HTS 54 | Biotin-avidin inactive | RGS8-Gao single inactive | RGS7-Gao single inactive | RGS16-Gao single inactive | RGS4-Gao confirm inactive | RGS19-Gao single inactive
Cc1ccc(NC(=O)Nc2ccc(F)cc2F)c(OC(F)F)c1	none
CN(CCc1ccccn1)C(=O)CCC1CCCN(C(=O)c2ccsc2)C1 (stereo not given)	none
COc1ccc(C(=O)OCCN2CCOCC2)cc1	GSH fluor 96
O=C(Nc1ccc(Cl)c(Cl)c1)Nc1ccccc1O	RGS4-Gao reg 13, RGS16-Gao 16, RGS7-Gao inconclusive, RGS8-Gao reg 39 (no result: GSH fluor) | Biotin-avidin inactive | RGS8-Gao single inactive | RGS7-Gao single 70 | RGS16-Gao single inactive | RGS4-Gao confirm inactive | RGS19-Gao single inactive
Cc1ccccc1-n1sc2cc(F)ccc2c1=O	RGS16-Gao 4.8, RGS8-Gao reg 37 | RGS4-Gao HTS 90
Cc1occc1-c1nnc(SCC(=O)N2CC(=O)Nc3ccccc32)n1CC(C)C	none (no result: Avidin bead fluor)
